Sampled rows, rich in hits. Any-hit rate of the full collection: about 4%.
Gli-Sufu antag: Gli-Sufu pathway antagonists, primary screen, luciferase luminescence, Sufu-KO-LIGHT cells, uHTS | Sufu-KO-LIGHT fibroblasts, Gli luciferase reporter luminescence | hit rate 0.74% among 340,000 | inhibition, % at 5 µM;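 active means inhibition above about 55%, limit read from the data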;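 further: 0% = DMSO-treated cells and 100% = wells with medium but no cells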
Mdm2 MdmX PPI: inhibitors of human Mdm2-MdmX association, primary screen, cell-based, luminescence, split luciferase, SaOS-2, uHTS; inhibition, % at 8 µM; SaOS-2 split-luciferase Mdm2/MdmX complementation; Protein Mdm4 (Homo sapiens) + E3 ubiquitin-protein ligase Mdm2 (Homo sapiens), …; hit rate 3% among 330,000;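 active means inhibition of at least 50% at 8 µM in the primary screen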
Target sequence (O15151 whole entry, looked up): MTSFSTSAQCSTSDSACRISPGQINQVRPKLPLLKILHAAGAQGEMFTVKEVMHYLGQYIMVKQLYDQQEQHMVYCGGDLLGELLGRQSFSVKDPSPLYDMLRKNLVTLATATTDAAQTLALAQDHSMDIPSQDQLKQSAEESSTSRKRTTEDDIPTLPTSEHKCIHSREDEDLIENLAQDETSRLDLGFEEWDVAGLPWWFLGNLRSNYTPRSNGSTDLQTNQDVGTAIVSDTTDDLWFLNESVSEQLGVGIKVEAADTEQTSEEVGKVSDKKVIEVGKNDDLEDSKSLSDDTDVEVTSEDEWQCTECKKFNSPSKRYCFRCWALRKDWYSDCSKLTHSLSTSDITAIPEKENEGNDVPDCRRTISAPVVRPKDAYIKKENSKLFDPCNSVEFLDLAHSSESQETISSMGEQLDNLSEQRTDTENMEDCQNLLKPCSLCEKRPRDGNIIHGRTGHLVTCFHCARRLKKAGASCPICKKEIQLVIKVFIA
Target sequence (Q00987 whole entry, looked up): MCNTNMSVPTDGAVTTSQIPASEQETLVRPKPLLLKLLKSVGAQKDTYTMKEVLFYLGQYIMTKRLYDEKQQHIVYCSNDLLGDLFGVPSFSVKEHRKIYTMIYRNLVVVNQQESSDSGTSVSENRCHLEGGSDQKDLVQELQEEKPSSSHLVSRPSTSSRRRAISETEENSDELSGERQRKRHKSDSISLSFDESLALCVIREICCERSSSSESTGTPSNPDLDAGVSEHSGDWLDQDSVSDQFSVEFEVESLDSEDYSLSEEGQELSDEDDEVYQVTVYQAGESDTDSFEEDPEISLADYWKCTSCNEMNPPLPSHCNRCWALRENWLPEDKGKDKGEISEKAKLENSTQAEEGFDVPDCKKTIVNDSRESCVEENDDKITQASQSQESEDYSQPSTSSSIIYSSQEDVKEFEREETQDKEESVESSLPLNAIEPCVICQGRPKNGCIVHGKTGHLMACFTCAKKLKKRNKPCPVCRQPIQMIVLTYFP
Beta apoptosis: inhibitors of cytokine-induced beta cell apoptosis, primary screen, luminescence; hit rate 0.8% among 300,000; protection from apoptosis, % (concentration not given with the values); AID 435005, 2010; INS-1E cytokine-induced death, ATP luminescence, 48 h; percent of positive-control rescue, neutral wells zero;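 active means Every replicate reaches about 75%, or at least half do and their mean reaches it too, limit read from the data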;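 further: 0% = cytokine-treated negative control wells and 100% = positive control rescue; higher means more ATP so stronger rescue from cytokine killing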
697 NFkB inh: inhibitors of PMA/ionomycin-induced NF-kB reporter, 697 cells, primary screen, B-cell NF-kB inhibitor project, cell-based, luminescence, uHTS; inhibition, % at 4 µM; 697 B-cell NF-kB luciferase reporter, 16 h; hit rate 0.33% among 330,000; in the data active means inhibition above about 35%
Jurkat NFkB inh: inhibitors of induced NF-kB luciferase reporter, primary screen, TCR NF-kB activation inhibitor project, cell-based, luminescence, uHTS. AID 435003, 2010. hit rate 0.53% among 330,000. Jurkat, PMA/ionomycin-induced NF-kB luciferase reporter. inhibition, % at 4 µM; in the data active means inhibition above about 50%
Gli-Sufu confirm: Gli-SUFU pathway antagonists, confirmation, single concentration, luciferase luminescence, Sufu-KO-LIGHT cells; shares compounds with Gli-Sufu antag; Gli luciferase reporter; inhibition, % at 5 µM; hit rate 40% among 2,500;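 active means mean inhibition at 5 µM reaching about 45%, limit read from the data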;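 further: plate controls were DMSO-treated cells for no effect and wells lacking cells for full effect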
Gli cytotox: cytotoxicity in Sufu-KO-LIGHT cells, confirmation, cytotoxicity control for Gli-SUFU antagonist project, cell-based, ATP luminescence, single concentration; shares compounds with Gli-Sufu antag; cytotoxicity, % at 5 µM; hit rate 32% among 2,500; AID 651994, 2013;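 active means mean cytotoxicity at 5 µM above about 25%, limit read from the data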;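 further: cells exposed to compound overnight for roughly 16 to 18 hours; plate controls were DMSO wells with cells for no effect and medium without cells for full effect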
Wnt3a counter: Wnt3a reporter signal inhibition, confirmation, counter-screen for Gli-SUFU antagonist project, Wnt-LIGHT cells, luminescence, single concentration; hit rate 20% among 2,500; Wnt3a-driven luciferase reporter; inhibition, % at 6.25 µM; shares compounds with Gli-Sufu antag;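 active means mean inhibition above about 25%, limit read from the data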
Numbers without * were called inactive; . = no result given.

SMILES	Gli-Sufu antag	Mdm2 MdmX PPI	Beta apoptosis	697 NFkB inh	Jurkat NFkB inh	Gli-Sufu confirm	Gli cytotox	Wnt3a counter
Cc1c(CCOC(=O)CC23CC4CC(CC(C4)C2)C3)sc[n+]1Cc1ccccc1	54.2	-4.9	55.8	-23.9	7.3	58.4*	32.1*	-49.2
COc1cc(OC)c(OC)cc1CNC(=O)c1cccc(S(=O)(=O)N2CCc3ccccc3C2)c1	65.8*	23.2	.	12.3	45.3	63.6*	35.5*	25.4*
COc1ccccc1OCCNC(=O)C1CC(=O)N(c2cccc(SC)c2)C1 (centres undefined)	95.5*	-2.2	-3.4	-23.5	-17.3	27.7	20.2	-25.6
Cc1n(Cc2ccccc2)c2ccccc2[n+]1Cc1ccccc1	53.2	40.4	.	-11.8	20.7	62.0*	33.3*	11.3
Cc1cccc(CN2C(=O)c3ccccc3Sc3ccc(C(=O)NCCCN4CCOCC4)cc32)c1	11.0	18.0	-0.4	18.6	2.2	.	.	.
CCCc1nc(SCC(=O)Nc2nnc(SCC)s2)c2c(=O)n(C)c(=O)n(C)c2n1	57.8*	13.3	28.8	2.6	8.2	55.7*	34.6*	6.7
COc1cccc(OC)c1C(=O)NC(=O)Nc1c(C)cccc1C	0.6	3.3	-1.0	-1.1	-19.9	.	.	.
CCc1ccc(-c2nc(CSCC(=O)NCc3ccco3)c(C)o2)cc1	84.1*	.	.	.	.	87.6*	-2.1	45.9*
COc1ccc(-c2nc(CCl)cs2)cc1OC	60.3*	11.8	0.2	-6.6	-23.5	10.1	16.1	-14.8
O=C(O)Cn1nnnc1SCC(=O)Nc1ccccc1F	56.6*	-16.0	1.9	5.2	1.6	32.5	-0.4	9.5
COc1ccc(/C(C)=N/NC(=O)c2sccc2-n2cccc2)cc1	-5.6	26.8	-1.3	-13.1	-14.2	.	.	.
CCOC(=O)c1c(NC=O)sc2c1CCC2	69.7*	-15.1	.	-18.2	6.7	11.9	-3.9	20.7
Cc1ccc2ncnc(Nc3ccccc3)c2c1	.	33.4	13.3	16.9	-6.9	.	.	.
COc1cc(CN(C)CC2CCCN(CCc3ccc(F)cc3)C2)c(Cl)cc1O (centres undefined)	55.1*	10.9	-2.7	-0.8	-3.4	15.2	6.5	-25.4
CCc1ccccc1NC(=O)CNC(=O)CCNC(=O)Nc1ccccc1	-11.8	7.8	-3.8	-6.7	5.1	.	.	.
CC[C@]12C(=O)N(C)C[C@H]([C@@H]3C(=O)N(Cc4ccccc4)C(=O)[C@@H]31)N2C(=O)c1ccc(C(C)(C)C)cc1	3.1	.	.	.	.	.	.	.
CCCc1cc(=O)oc2cc(C)cc(OCC(=O)O)c12	99.6*	0.3	-5.5	8.4	-12.4	5.1	-4.8	-9.4
Cc1nn(Cc2ccccc2Cl)c(C)c1C(=O)NCc1ccco1	-21.9	-37.4	1.2	-11.8	2.8	.	.	.
CCC(CO)Oc1cc(NCc2ccc(C(C)(C)C)cc2)c2ncn(C(C)C)c2c1 (centres undefined)	57.9*	19.1	136.8*	-13.1	9.9	47.9*	17.8	30.3*
Cc1nc2ncnn2c(N2CCN(S(=O)(=O)c3ccc(Br)cc3)CC2)c1C	57.4*	15.4	-0.6	-45.9	32.3	32.6	0.9	1.3
Nc1c(Cl)ncnc1N/N=C/c1ccnc2ccccc12	-17.4	17.0	4.0	-14.0	-22.7	.	.	.
O=C(CN1CCOCC1)NCc1cc([N+](=O)[O-])ccc1O	55.1*	12.0	-1.6	-10.5	-1.1	22.4	0.4	-2.8
CN1CCN(/N=C/c2nc(-c3ccccc3)n3ccccc23)CC1	53.4	15.2	-0.1	-25.5	-11.9	8.1	-2.5	-3.0
Cc1c(C(C)C)c(=O)n(-c2ccc(S(=O)(=O)NC3CCCCC3)cc2)n1C	68.4*	-0.4	57.4	-42.4	33.3	60.3*	25.3*	-4.3
O=C(COC(=O)c1cccnc1Nc1ccccc1F)NCCN1C(=O)CSC1=O	50.5	11.6	3.1	23.8	-1.8	20.4	-2.5	-30.8
SMILES	Gli-Sufu antag	Mdm2 MdmX PPI	Beta apoptosis	697 NFkB inh	Jurkat NFkB inh	Gli-Sufu confirm	Gli cytotox	Wnt3a counter
O=S(=O)(c1ccc(F)cc1)N1CCCC(CO)C1 (centres undefined)	52.0	-22.9	-7.8	-24.0	-7.0	12.3	1.9	-8.5
C=CCNC(=O)c1cccc(OC2CCN(CC(C)(C)C)CC2)c1	15.6	-15.8	-5.3	2.1	-3.4	.	.	.
CC(NC1CCCC1)c1ccccc1 (centres undefined)	-5.2	-9.2	-4.8	-16.5	6.0	.	.	.
O=C(NCCC(=O)N(CCc1ccccc1)Cc1ccccc1)c1ccc(Br)cc1	3.9	12.3	-5.4	13.3	10.0	.	.	.
COc1ccc(-n2c(C(C)n3nc(C)c([N+](=O)[O-])c3C)n[nH]c2=S)cc1 (centres undefined)	-0.7	-14.4	4.6	-3.2	3.8	.	.	.
CCOC(=O)C1(CCOc2ccccc2)CCN(Cc2cc(OC)c3c(c2)OCO3)CC1	54.4	25.5	14.9	-12.5	27.0	16.1	9.3	-19.6
C/C(=N\NC(=O)NC1CCCCC1)c1ccco1	0.2	-1.2	-4.1	2.2	2.7	.	.	.
CCC(C)(C(=O)NC1CCCC1)N(Cc1cccs1)C(=O)c1ccc2c(c1)OCO2 (centres undefined)	12.7	3.3	-1.1	23.3	-7.0	.	.	.
Cc1ccc(N=CC2=C(O)CC(c3ccc(Cl)cc3)CC2=O)cc1 (centres undefined)	52.7	12.9	-16.9	-1.7	12.8	26.2	9.9	20.0
CC1CCN(C(=O)CN2C(=O)c3cccc4cccc(c34)C2=O)CC1	-0.9	15.0	-8.8	-1.1	11.6	.	.	.
O=C(Cn1cc([N+](=O)[O-])cn1)N1CCN(Cc2ccc3c(c2)OCO3)CC1	-14.2	19.1	3.4	1.4	8.6	.	.	.
COC(=O)Oc1ccc(/C=C/C(=O)OC(C)C)cc1OC(=O)OC	53.3	-2.3	29.3	-148.2	23.6	28.7	23.5	-6.0
CCC1CCCCN1S(=O)(=O)c1ccc(NC(=O)c2ccncc2)cc1 (centres undefined)	58.4*	14.1	.	-31.9	24.9	36.9	40.6*	-11.2
O=S(=O)(Nc1ccccc1F)c1cccc(NC(=S)NCCN2CCOCC2)c1	-0.9	14.6	1.2	19.1	0.6	.	.	.
Cc1onc(-c2c(F)cccc2Cl)c1C(=O)OCC(=O)Nc1cccc(S(=O)(=O)N(C)C)c1	52.8	.	.	.	.	12.0	6.3	-49.9
